Test systems include DU-145 prostate; K-562 leukemia; MALME-3M melanoma; MDA-MB-231 breast; RXF 393 renal; SF-268 CNS; SF-295 CNS; SF-539 CNS; UACC-257 melanoma; M14 melanoma.
Experiment in all cases: NCI-60 one-dose screen, 48 h (100 = growth as untreated, 0 = no growth, -100 = all killed)
Common to all, as to details: 10 µM unless noted

About 83,000 compounds went through this panel and 20% of them were active in at least one assay; those are over-represented in the sample as a whole.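 Plates (96-well) were seeded with cells, treated with compound at one concentration, and incubated for 48 hours before percent growth was determined.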 A number with no mark means an inactive call. Active and inactive are the calls of the source. The calls were made as follows: active = growth percent below 10; inactive = the rest.

`Cc1nc2sc(C(=O)Nc3cccc(Cl)c3C)c(N)c2cc1C(=O)c1ccccc1`: the growth was 11% with DU-145 prostate; 13.5% with K-562 leukemia; 25% with MALME-3M melanoma; 39% with MDA-MB-231 breast; 3.56% (active) with RXF 393 renal; 29.2% in the test with SF-268 CNS. Also, the growth in the test on SF-295 CNS was 1.83% (active); with SF-539 CNS it was -7.44% (active); with UACC-257 melanoma, 63.3%; in the test on M14 melanoma, 6.11% (active).

With `O=C1/C(=C/c2ccc(F)cc2)COc2ccc(O)c(O)c21`, the growth in the test with DU-145 prostate was 18.6%; in the test on K-562 leukemia it was 10.6%; in the test on MALME-3M melanoma, -10.4% (active); in the test on MDA-MB-231 breast, -12.1% (active); with RXF 393 renal, -3.02% (active); with SF-268 CNS, 13.1%. The growth with SF-295 CNS was 75%; in the test with SF-539 CNS, -62.1% (active); in the test with UACC-257 melanoma, 15.8%; with M14 melanoma it was 37.5%.

For `CC(C)CCC[C@@H](C)[C@H]1CC[C@H]2[C@@H]3CC=C4C[C@@H](C(C(=O)O)C(=O)O)CC[C@]4(C)[C@H]3CC[C@]12C`, the growth in the test on DU-145 prostate is -83.5% (active); with K-562 leukemia, -48.3% (active); in the test with MALME-3M melanoma it was -43% (active); in the test with MDA-MB-231 breast it was -28.2% (active); in the test with RXF 393 renal, -49.8% (active); in the test on SF-268 CNS it was -24.6% (active). The growth is -61.2% (active) with SF-295 CNS, -27.3% (active) with SF-539 CNS, -49.8% (active) with UACC-257 melanoma and -72.9% (active) in the test with M14 melanoma.

Consider `O=C(Cn1cc(CN2C(=O)c3ccccc3S2(=O)=O)nn1)Nc1nc2ccccc2s1`, for which the growth in the test with DU-145 prostate is 108%; in the test on K-562 leukemia, 101%; in the test with MALME-3M melanoma it was 95%; with MDA-MB-231 breast, 108%; in the test with RXF 393 renal, 117%; in the test with SF-268 CNS, 97.3%. For the same compound, the growth with SF-295 CNS was 101%; in the test on SF-539 CNS, 98.4%; in the test on UACC-257 melanoma it was 101%; with M14 melanoma, 103%.

As for `COc1ccc(C(=O)Nc2cccc(C3CC(=O)c4c(cc(OC)c(OC)c4OC)O3)c2)cc1` (stereo not given), the growth was 2.98% (active) in the test on DU-145 prostate; 7.66% (active) in the test on K-562 leukemia; 31.4% in the test with MALME-3M melanoma; 41.9% in the test with MDA-MB-231 breast; -8.37% (active) in the test with RXF 393 renal; 46.6% in the test on SF-268 CNS. Also, the growth was 9.55% (active) with SF-295 CNS, -29.7% (active) in the test with SF-539 CNS, 46.2% in the test on UACC-257 melanoma and -23.9% (active) in the test on M14 melanoma.

Take `CC(=O)[C@@H]1CCC=C2CC[C@]3(C)[C@@H](CC[C@@H]4[C@@]5(C)CCCNC(C)(C)[C@@H]5CC[C@]43C)[C@H]21`: the growth with DU-145 prostate was -36.8% (active); in the test with K-562 leukemia it was -44.6% (active); in the test with MALME-3M melanoma, -56.1% (active); in the test on MDA-MB-231 breast, -76.5% (active); in the test with RXF 393 renal it was -91.9% (active); in the test with SF-268 CNS it was 12.3%. The growth with SF-295 CNS was -84.7% (active); in the test on SF-539 CNS, 9.45% (active); in the test with UACC-257 melanoma, -67.4% (active); in the test with M14 melanoma, -82.1% (active).

Take `CC(=O)Cc1nsc(NC(=O)c2cc(-c3cc(Cl)cc(Cl)c3)oc2C)n1`: the growth in the test with DU-145 prostate was 108%; in the test with K-562 leukemia it was 100%; in the test on MALME-3M melanoma, 111%; with MDA-MB-231 breast, 104%; in the test with RXF 393 renal, 105%; with SF-268 CNS, 88.1%. Also, the growth in the test with SF-295 CNS was 99.4%; with SF-539 CNS, 98.5%; in the test on UACC-257 melanoma it was 89%; in the test with M14 melanoma, 105%.

Turning to `COCCNC(=O)c1ccc(-c2nc3ccc4[nH]ncc4c3c3c2CCCC3)cc1`, the growth in the test with DU-145 prostate was 41.3%; in the test with K-562 leukemia, 24.9%; in the test on MALME-3M melanoma, 30.5%; in the test with MDA-MB-231 breast, 50.4%; in the test on RXF 393 renal, 11.8%; with SF-268 CNS, 32.4%. Also, the growth in the test with SF-295 CNS is 32.5%; with SF-539 CNS, 12.2%; in the test with UACC-257 melanoma it was 71.2%; in the test on M14 melanoma, 35.1%.

For `CC(C)c1ccc(NC(=O)Nc2ccc(NC(=O)CCCC(=O)NOCc3ccccc3)cc2)cc1`, the growth with DU-145 prostate was 94.3%; with K-562 leukemia, 83.4%; with MALME-3M melanoma, 82.8%; in the test on MDA-MB-231 breast it was 93.9%; with RXF 393 renal it was 109%; in the test on SF-268 CNS, 95.9%. Further, the growth in the test on SF-295 CNS is 91.2%; in the test with SF-539 CNS, 75.1%; in the test on UACC-257 melanoma, 86.5%; in the test with M14 melanoma, 97.3%.

Consider `Cc1cc(Cl)ccc1Nc1nc(C(F)(F)F)ccc1C(=O)N/N=C/c1ccc([N+](=O)[O-])cc1`, for which the growth was 5.82% (active) in the test with DU-145 prostate; -1.48% (active) in the test on K-562 leukemia; -13.5% (active) in the test on MALME-3M melanoma; -51.5% (active) in the test on MDA-MB-231 breast; 5.4% (active) in the test with RXF 393 renal; 13.8% with SF-268 CNS. Besides, the growth was -56.4% (active) with SF-295 CNS, 3.77% (active) with SF-539 CNS, -13.1% (active) in the test on UACC-257 melanoma and 26.9% with M14 melanoma.

For the compound `S=C(Nc1ccc(-c2nc(N3CCOCC3)c3cccn3n2)cc1)Nc1cccnc1`, the growth in the test with DU-145 prostate is 18.6%; in the test with K-562 leukemia, 26.2%; in the test on MALME-3M melanoma, 24.7%; with MDA-MB-231 breast, 41.3%; with RXF 393 renal, 17.9%; in the test with SF-268 CNS, 53.1%. Further, the growth in the test on SF-295 CNS was 25.6%; with SF-539 CNS it was 10%; in the test on UACC-257 melanoma it was 50.9%; with M14 melanoma it was 32.1%.

Turning to `C=C1C(=O)O[C@H]2[C@H]1CC/C(COC(=O)N[C@H]1C[C@H](O[C@H]3C[C@](O)(C(=O)CO)Cc4c(O)c5c(c(O)c43)C(=O)c3c(OC)cccc3C5=O)O[C@@H](C)[C@H]1O)=C\CC[C@@]1(C)O[C@@H]21`, the growth is 69% in the test on DU-145 prostate; 7.56% (active) with K-562 leukemia; -28.6% (active) with MALME-3M melanoma; 11% with MDA-MB-231 breast; 19.2% in the test on RXF 393 renal; 64.2% with SF-268 CNS. Further, the growth with SF-295 CNS was 102%; with SF-539 CNS it was 20.8%; in the test on UACC-257 melanoma, 61.4%; in the test on M14 melanoma, 82.6%.

In the case of `COc1ccc2cc(-c3ccc(NC(C)=O)c(=O)o3)ccc2c1`, the growth in the test on DU-145 prostate was 103%; in the test on K-562 leukemia it was 81.4%; in the test with MALME-3M melanoma, 101%; in the test on MDA-MB-231 breast, 110%; in the test with RXF 393 renal, 98.3%; in the test with SF-268 CNS, 95.5%. For the same compound, the growth in the test on SF-295 CNS is 100%; in the test on SF-539 CNS, 96.7%; in the test on UACC-257 melanoma, 89.3%; in the test on M14 melanoma, 94.3%.
